HP1b binding inh: HTS for Inhibitors of HP1-beta Chromodomain Interactions with Methylated Histone Tails; Chromobox protein homolog 1 (Homo sapiens), P83916; AlphaScreen HP1-beta / biotin-H3K9me3 peptide binding; Potency, µM (titrated, usually from 114 µM), for inactives: top-dose activity change, negative = inhibition, usual class: inhibitors; hit rate 0.56% among 390,000; AID 540317, 2011; note: nearly all actives have a fitted effect of over 70% in size
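HP1-beta protein (50 nM final) preincubated 30 min at room temperature with biotinylated H3(1-18)K9me3 peptide (50 nM) in PBS pH 7.4, 0.01% Tween-20, then compound added for 30 min. AlphaScreen streptavidin donor/nickel chelate acceptor beads (10 ug/mL final), 30 min dark, luminescence read.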
JMJD2A Tudor: qHTS Assay for Inhibitors of JMJD2A-Tudor Domain. Lysine-specific demethylase 4A (Homo sapiens), O75164. hit rate 4.4% among 390,000. AlphaScreen JMJD2A-Tudor / H3K4me3 peptide binding. Potency, µM (titrated, usually from 114 µM), for the others: at the highest dose activity change, negative = inhibition, actives largely listed as inhibitors; note: % is set by controls: 0 for no effect and ±100 for the full control effect; nearly all actives have a fitted effect of over 50% in size
GLS inhibitor: qHTS for Inhibitors of Glutaminase (GLS); Glutaminase kidney isoform, mitochondrial (Homo sapiens), O94925; GLS enzymatic activity, qHTS titration; Potency, µM (top dose mostly 45.5 µM), inactives show top-dose activity change, negative = inhibition, hits mostly inhibitors; hit rate 0.21% among 410,000; AID 624170, 2012; note: % is set by controls: 0 for no effect and ±100 for the full control effect
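hKGA in 45 mM KH2PO4 (pH 8.2), 0.02% Tween-20 with compound, then 1mM L-Glutamine (stock as added) plus glutamate oxidase/HRP/Amplex red coupling mix. Fluorescence read initially and after 30 min at RT; signal change reflects glutamate formation.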
L3MBTL1 block: qHTS Assay for the Inhibitors of L3MBTL1; Lethal(3)malignant brain tumor-like protein 1 (Homo sapiens), Q9Y468; AlphaScreen L3MBTL1–H3K9me1 peptide binding; Potency, µM (top dose mostly 57.1 µM), for inactives: at the top dose activity, negative = inhibition, usual class: inhibitors; hit rate 0.66% among 230,000; note: % is set by controls: 0 for no effect and ±100 for the full control effect; nearly all actives have a fitted effect of over 60% in size
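L3MBTL1 50 nM + b-AHA-H3(1-15)K9me1 75 nM, 30 min RT; compound added, 30 min RT; streptavidin donor/Ni-chelate acceptor beads 10 ug/mL each final, 30 min RT dark; AlphaScreen read.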
G9a block: qHTS Assay for Inhibitors of Histone Lysine Methyltransferase G9a; G9a H3K9 monomethylation, AlphaScreen, 2 h; Histone-lysine N-methyltransferase EHMT2 (Homo sapiens), Q96KQ7; Potency, µM (top dose mostly 102 µM), inactives show top-dose activity, negative = inhibition, hits mostly inhibitors; AID 504332, 2011; hit rate 8.8% among 350,000; note: % is set by controls: 0 for no effect and ±100 for the full control effect; nearly all actives have a fitted effect of over 75% in size
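AlphaScreen detection with an anti-monomethyl H3K9 antibody quantified product after a 2 h room-temperature reaction containing 500 nM biotinylated H3K9 peptide, 20 µM SAM and 20 nM enzyme, which had been preincubated 15 min with compound.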
BAZ2B block: qHTS Assay for Inhibitors of BAZ2B. Bromodomain adjacent to zinc finger domain protein 2B (Homo sapiens), Q9UIF8. AlphaScreen BAZ2B-H3K14Ac peptide displacement. Potency, µM (top dose mostly 114 µM), for the others: at the highest dose activity change, negative = inhibition, usual class: inhibitors. hit rate 4.4% among 360,000. AID 504333, 2011; note: % is set by controls: 0 for no effect and ±100 for the full control effect; nearly all actives have a fitted effect of over 60% in size
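Compounds, titrated to a top concentration of 110 uM, were incubated 30 min at room temperature with preformed BAZ2B/acetyl-K14 H3 peptide complex (50 nM each). Proximity signal was measured by AlphaScreen after 20 min with beads.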
* hit, by the source's call; ? = inconclusive; · = no result shown; ! = a repeat was not active; [ ] = another dose, or the depositor's remark. Compounds with a hit are over-represented: about 10% of the library has one in this group of screens. Calls come from the whole dose curve; as a rule, active = well fitted curve in the direction sought with a large enough effect; inconclusive = small, poorly fitted or top-dose-only effect, or another doubt; inactive = no such curve, though single readings can be large; an effect the other way counts as inactive or inconclusive. Potency is the fitted concentration of half-maximal effect.

SMILES	HP1b binding inh	JMJD2A Tudor	GLS inhibitor	L3MBTL1 block	G9a block	BAZ2B block
CCc1nc(SCC(=O)Nc2ccc(C(=O)O)cc2)n[nH]1	92%	-14%	3%	·	45µM*	-4%
CCOc1ccc(CC(=O)Nc2c(C(=O)c3ccc(F)cc3)oc3ccc(Cl)cc23)cc1OCC	37%	-4%	-7%	·	?	-17%
CN(C)CCCN(C(=O)c1ccc(S(=O)(=O)N2CCc3ccccc32)cc1)c1nc2ccc(F)cc2s1	?	?	20%	·	45µM*	?
CCN1CCOC(=O)C1CC(=O)Nc1ccccc1C(F)(F)F (stereo not given)	-17%	-34%	-2%	·	2.2µM*	-39%
CCOC(=O)c1c(NC(=O)c2ccc(N3C(=O)[C@@H]4[C@H](C3=O)[C@H]3C=C[C@@H]4C3)cc2)sc2c1CCCC2	43%	-3%	2%	-1%	36%[59 µM]	12%
CCc1ccccc1NC(=O)Nc1c[nH]c(=O)[nH]c1=O	0%	-17%	19%	·	-5%[59 µM]	0%
CN1CCCC[C@@H]1CCN1c2ccccc2Sc2ccc(S(C)=O)cc21 (stereo not given in full)	·	·	10%	·	7.9µM*!	·
O=C(Cn1ncc2ccsc2c1=O)N1CCN(c2ccccc2F)CC1	15%	-24%	-12%	·	-3%[59 µM]	-1%
O=C(CCN1CCN(c2ccccc2)CC1)N/N=C/c1ccc(O)c(O)c1O	28µM*	40µM*	?	5.6µM*	8.9µM*	8.9µM*
CCCN1C(=O)C(=O)c2cc(C)ccc21	30%	-9%	-7%	-3%	·	·
O=C(N/N=C/c1ccc(O)cc1)c1cccc(N/N=C/c2ccc(O)cc2)c1	-20%	-14%[11.4 µM]	24%	-8%	10µM*	-24%
N#Cc1cc[n+](CC(=O)c2ccc(NC(=O)c3ccccc3)cc2)cc1	28%	-26%	-2%	-4%	71µM*	-2%
C=CCn1c(CSCc2ccccc2)nnc1SCC(=O)N1CCN(c2ccccc2)CC1	15%	-19%	2%	?	25µM*	-29%
Cc1cccc(OC(C)C(=O)N2CCC(c3nc4ccccc4o3)CC2)c1C (stereo not given)	11%	-13%	-12%	·	-4%[59 µM]	-1%
O=C(O)c1ccc(NS(=O)(=O)c2ccc3c(c2)C2C=CCC2C(c2ccccc2F)N3)cc1 (stereo not given)	5%	?	-20%	7.9µM*	10µM*	50µM*
COc1ccc(-c2ccc(-c3nc4ccc(C)cn4c3NC3CCCCC3)cc2OC)cc1	-16%	40µM*	?	-18%	0%[2.33 µM]	45µM*
COc1cccc2cc(C(=O)C3=C(O)C(=O)N(CCN4CCOCC4)C3c3ccc(Cl)cc3)oc12 (stereo not given)	14%	-25%	-7%	-1%	·	-15%
CC(C)Cn1c(=O)c2ccccc2n2c(CCC(=O)Nc3ccc(F)cc3)nnc12	14%	-2%	4%	·	-4%[59 µM]	-1%
O=C(CN1CCCCCCC1)N/N=C/c1ccc([N+](=O)[O-])o1	?	18µM*	4%	?	32µM*	50µM*
O=C(COCc1cc(-c2cccs2)on1)Nc1cccc(Cl)c1Cl	90%	54%	-6%	·	25%[59 µM]	62%
S=C(Nc1ccc2nc(-c3ccccn3)c(-c3ccccn3)nc2c1)N1CCCCC1	67%	3%	1%	3%	-4%	-18%
COc1ccc(NS(=O)(=O)c2ccc3nc(COc4ccc(Cl)c(C)c4)[nH]c3c2)cc1	1%	-26%	9%	0%	45µM*	-3%
Cc1ccc(-n2c(O)c(C=Nc3ccccc3-c3n[nH]c(=S)[nH]c3=O)c3ccccc3c2=O)cc1C	-36%	50µM*	11%	-14%	?	45µM*
Cc1ccc(C(=O)Nc2ccc(O)cc2C(=O)O)cc1C	3%	?	32%	·	?	79µM*
Cc1ccc2[nH]cc(C(=O)CN3CCN(c4ccccn4)CC3)c2c1	18%	-6%	1%	5%	50µM*	-2%
O=C(Cc1ccc(NC(=O)N2CCCCc3ccccc32)cc1)Nc1ccccc1Br	26%	-18%	3%	·	-1%[59 µM]	-22%
CC(C)(C)c1ccc(OCCCCCCN2CCNCC2)cc1	-10%	-24%	0%	·	·	·
